# IEC-6 tox = IEC-6 cytotoxicity, counter-screen for KLF5 inhibitors. inhibition, % at 5 µM. luminescence viability. AID 1825. 290,000 tested, 0.78% active;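 note: 0% = plate median of test compound wells and 100% = cytotoxic reference compound wells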
# BaF3 parental = reduces parental Ba/F3 cell viability, JAK2V617F counter-screen | inhibition, % at 5.6 µM | CellTiter-Glo ATP luminescence | 220,000 tested, 1.1% active;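 active = inhibition above a per-campaign cutoff, the mean inhibition of all tested compounds plus 3 SD, cut at about 27% in these data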;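 note: 0% = DMSO wells and 100% = JAK Inhibitor I control wells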
# Ba/F3 V617F tox = reduce viability of Ba/F3 cells dependent on JAK2V617F | Ba/F3 EpoR-JAK2V617F viability, ATP luminescence | 220,000 tested, 1.1% active | inhibition, % at 5.6 µM;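 active = inhibition above the campaign mean plus 3 SD over all tested compounds, cut at about 24% in these data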;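 note: cytokine-independent growth of Ba/F3 cells driven by EpoR plus mutant JAK2; 0% = DMSO-treated cells and 100% = JAK inhibitor I control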
# aSyn UTR inh = 5' untranslated region of α-synuclein, MLPCN primary screen; alpha-synuclein 5'UTR reporter, inhibitor activity; inhibition, % (tested at 7.5 µM); AID 1813; 300,000 tested, 0.82% active; in the data active = inhibition above about 60%;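 note: H4 neuroglioblastoma cells stably carrying SNCA 5'UTR luciferase fusion; 0% = DMSO wells and 100% = positive control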
# KLF5 inh = kruppel-like factor 5 inhibition. DLD-1 KLF5 promoter-luciferase reporter, luminescence. inhibition, % at 5 µM. 290,000 tested, 0.23% active. AID 1700;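 active = inhibition above a per-plate limit of that plate's mean compound inhibition plus 3 SD, cut at about 60% in these data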;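 note: 0% = DMSO wells and 100% = LY294002 at 200 µM; higher means less KLF5 promoter-driven luciferase light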
# APP transl inh = APP translation inhibition | 190,000 tested, 0.82% active | SH-SY5Y APP 5'UTR-luciferase reporter, luminescence | inhibition, % at 2 µM;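 active = inhibition above a set limit, derived from the sample mean plus 3 SD, cut at about 45% in these data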
# IEC-6 cytotox cf = confirmation of cytotoxic compounds in rat IEC-6 intestinal epithelial cells; shares compounds with IEC-6 tox; inhibition, % at 5 µM; IEC-6 rat intestinal epithelial viability, luminescence; 1,900 tested, 63% active;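 note: 0% = vehicle and 100% = reference cytotoxic drug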
# * = called active by the depositor; . = no result shown. Shown are actives, neighbours in structure and some others; about 2.1% of the full set was active somewhere. Cut-off read from the data, not from the text of the source, unless noted: active = inhibition above about 22%; inactive = the rest.
SMILES,IEC-6 tox,BaF3 parental,Ba/F3 V617F tox,aSyn UTR inh,KLF5 inh,APP transl inh,IEC-6 cytotox cf
Cc1noc(C)c1S(=O)(=O)N1CCC(C(=O)NCCCN2CC(C)CC(C)C2)CC1 (centres undefined),1.0,5.1,1.5,20.2,-14.4,6.1,.
O=C(Nc1ccccc1N1CCN(C(=O)c2ccccc2)CC1)c1ccc([N+](=O)[O-])o1,27.6*,.,.,-46.2,4.0,.,12.4
O=C(Nc1ccc(N2CCCCC2)cc1)c1ccc([N+](=O)[O-])o1,80.3*,.,.,-214.2,10.4,.,15.0
COc1ccc2c(c1)C(C)=CC(C)(C)N2S(=O)(=O)c1ccc(Br)cc1,68.1*,69.4*,73.7*,-86.1,22.1,93.1*,57.0*
CCCC(=O)Nc1ccc2c(c1)nc(CN1CCN(C(=O)OCC)CC1)n2CC,31.1*,.,.,-52.7,48.8,.,17.7
COc1ccc(NC(=O)CN2C(=O)C(C)Oc3ccccc32)cc1OC (centres undefined),-2.9,.,.,-0.8,-6.6,.,.
CCN(CC)c1ccc(NC(=O)CCCCCN2C(=O)c3ccccc3C2=O)cc1,0.5,7.1,3.4,-3.5,0.9,5.1,.

# Bioassay records deposited in PubChem by several laboratories.
